ATXN viability – cell viability loss in ATXN counter-screen | S2 cells (HEK-293 line with an ATXN2-luciferase reporter) viability, CellTiter-Fluor protease fluorescence, 24 h | 400,000 compounds, 0.49% hits | Potency, µM (highest dose often 56.7 µM), most hits filed as cytotoxic; further: nearly all actives have a fitted effect of over 40% in size
mIDH1 inhibitor – blocks human mutant IDH1 R132H enzyme | O75874 | Potency, µM (series often up to 76.6 µM), hits mostly inhibitors | IDH1-R132H enzyme, NADPH consumption, diaphorase/resazurin fluorescence | 390,000 compounds, 0.093% hits; further: nearly all actives have a fitted effect of over 65% in size
Target sequence (O75874 whole entry R132H, stated change not applied): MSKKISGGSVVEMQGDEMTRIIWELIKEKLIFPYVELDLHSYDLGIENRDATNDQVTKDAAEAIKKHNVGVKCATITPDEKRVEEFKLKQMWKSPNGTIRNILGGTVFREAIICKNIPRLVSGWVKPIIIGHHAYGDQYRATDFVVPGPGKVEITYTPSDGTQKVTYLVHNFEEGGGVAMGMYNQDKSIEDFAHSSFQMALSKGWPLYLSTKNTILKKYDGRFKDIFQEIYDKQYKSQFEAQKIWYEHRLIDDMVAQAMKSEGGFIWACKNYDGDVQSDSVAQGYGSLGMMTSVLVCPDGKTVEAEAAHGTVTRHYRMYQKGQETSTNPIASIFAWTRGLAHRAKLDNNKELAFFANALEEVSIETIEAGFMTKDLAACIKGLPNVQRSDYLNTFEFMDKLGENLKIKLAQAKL
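IDH1-R132H (0.5 ug/mL) preincubated 30 min with compound, then NADPH (0.016 mM) and alpha-KG (2 mM) added; 80 min at RT, pH 7.5. Remaining NADPH coupled via diaphorase/resazurin to fluorescence (540/590 nm); concentration-response curves normalized to no-enzyme control.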
HepG2 viability – HepG2 cytotoxicity, counter-screen for TGF-b inhibitors. HepG2 CAGA-GFP viability, ATP luminescence, 18 h. Potency, µM (titrated, usually from 46.1 µM), hits mostly cytotoxic. 410,000 compounds, 0.76% hits
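HepG2 CAGA-GFP cells (1000/well, DMEM with 1% FBS) received compound, then TGF-beta at 500 pg/mL final, and were incubated 18 hours at 37 degrees C. Viability was read by CellTiter-Glo luminescence. Media-only wells were set as complete cell-killing and DMSO as no toxicity.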
TGFb SMAD3 inh – blocks TGF-b signaling | Potency, µM (top dose mostly 46.1 µM), usual class: inhibitors | HepG2 CAGA-GFP TGF-b/SMAD3 reporter, GFP fluorescence, 18 h; TGF-beta stimulated, 500 pg/mL final | 410,000 compounds, 1.2% hits | AID 588855; further: nearly all actives have a fitted effect of over 65% in size
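HEPG2 CAGA-GFP, 1000 cells/well; 2 h settle, 37 C; cpd via pin tool; TGF-b 500 pg/mL final; 18 h, 37 C; GFP imaging ex488/em500-530; %Activity normalised to -TGF-b and +DMSO controls; CRC fit, curve class.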
LDHA block – LDHA (human) enzyme inhibition; purified LDHA, NADH/diaphorase-resazurin fluorescence; active compounds read low; activity change, % (values are at about 110 or 230 µM); 480,000 compounds, 0.15% hits; AID 1347041; P00338; in the data active means activity change below about -30%; inconclusive means mostly about -25% to -30%
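Human LDH5 (2 nM) was incubated with 0.06 mM NADH and 0.2 mM pyruvate for 5 min at room temperature in Tris pH 7.4. Remaining NADH was coupled through diaphorase/resazurin, and resorufin fluorescence was read at 0 and 20 min.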
ATXN2 expr inh – inhibitors of ATXN2 expression | HEK-293 ATXN2-luciferase reporter, luminescence, 24 h | Potency, µM (doses to about 57 µM), most hits filed as inhibitors | 360,000 compounds, 0.72% hits | AID 1745845; further: nearly all actives have a fitted effect of over 55% in size
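qHTS (up to 57 uM final) was run with 24 h compound exposure of reporter cells at 37 °C. Each well was multiplexed: SteadyGlo luminescence measured ATXN2-luciferase expression after a fluorogenic Gly-Phe-AFC viability readout (25 uM final).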
Large screens that a line does not name were inactive; ! = a repeat was not active. This is a sample that favours compounds with a hit; in the whole collection about 2.2% have one here. Unless noted, the call rests on the fitted dose curve; in most records, active means well fitted curve in the direction sought with a large enough effect; inconclusive means small, poorly fitted or top-dose-only effect, or another doubt; inactive means no such curve, though single readings can be large; an effect the other way counts as inactive or inconclusive.

Cc1cc(C)[n+]2[nH]c(N)c(N=Nc3ccccc3)c2n1	ATXN viability inconclusive, HepG2 viability 12.6µM
C=CCn1cccc(C(=O)Nc2ccc(Cl)cc2)c1=O	none
O=C1c2ccccc2-c2onc3ccc(N4CCCC4)c1c23	ATXN viability 23.8µM, TGFb SMAD3 inh inconclusive, ATXN2 expr inh inconclusive
COc1ccc(OC)c(C2=NOC(C(=O)N3CCCc4ccccc43)C2)c1 (centres undefined)	none
CC(C)CC(=O)NCCc1ccncc1	HepG2 viability 2.82µM
Cc1ccc(S(=O)(=O)C2(C(=O)Nc3ccc(Cl)c(C(F)(F)F)c3)CC2)cc1	ATXN viability inconclusive, TGFb SMAD3 inh 11.2µM
CCOc1cc(C2CC(=O)Nc3nc(SCc4ccccc4)[nH]c(=O)c32)ccc1O (centres undefined)	none
CCCCC(CC)C(=O)Oc1ccc(O)c(C(C)(C)C)c1 (centres undefined)	ATXN viability inconclusive, TGFb SMAD3 inh 14.1µM
O=C(c1ccc(Br)cc1)C(CN1CCOCC1)c1ccccc1 (centres undefined)	TGFb SMAD3 inh 11.2µM, ATXN2 expr inh 26.7µM (no result: ATXN viability)
O=C(Nc1cc(Cl)cc(Cl)c1)c1ccc(F)c(S(=O)(=O)N2CCc3ccccc32)c1	TGFb SMAD3 inh 4µM (no result: ATXN viability, ATXN2 expr inh)
O=C(NCc1ccccn1)c1ccc2ccccc2c1	none (no result: ATXN viability, mIDH1 inhibitor, HepG2 viability, TGFb SMAD3 inh, ATXN2 expr inh)
COc1cccc(C(N)=O)c1OCc1ccccc1	none (no result: ATXN viability, mIDH1 inhibitor, HepG2 viability, TGFb SMAD3 inh, ATXN2 expr inh)
COc1cc2ccccc2cc1C(=O)N/N=C/c1ccc2c(c1)OCO2	ATXN viability inconclusive, TGFb SMAD3 inh inconclusive
Cc1cccc(OCCCCn2c(C3CC(=O)N(c4ccccc4Cl)C3)nc3ccccc32)c1 (centres undefined)	TGFb SMAD3 inh inconclusive
CCOc1ccc(N2CC(c3nc4ccccc4n3Cc3cccc(C)c3)CC2=O)cc1 (centres undefined)	ATXN viability inconclusive, TGFb SMAD3 inh inconclusive, ATXN2 expr inh inconclusive
CSc1ccccc1NC(=O)CN(C)CC(=O)Nc1ccccc1F	LDHA block -31
COc1ccc(C(=O)OCC(=O)c2ccc(CNC(C)=O)s2)cc1	none
Cc1c(C(=O)NCCN2CCC(c3ccccc3)CC2)cnn1-c1nccc(-c2cccs2)n1	ATXN viability 28.2µM (no result: mIDH1 inhibitor, HepG2 viability, TGFb SMAD3 inh, LDHA block, ATXN2 expr inh)
COc1ccccc1NS(=O)(=O)c1cccc(NC(=O)Nc2ccc(Cl)cc2)c1	ATXN viability inconclusive, HepG2 viability 13µM, TGFb SMAD3 inh inconclusive, ATXN2 expr inh inconclusive
COc1ccc(/C=C2/Sc3ccc(C(=O)NCCN4CCCCCC4)cc3NC2=O)cc1	ATXN viability 28µM, HepG2 viability 13µM, TGFb SMAD3 inh 25µM (no result: ATXN2 expr inh)
O=C(NCC(c1cccs1)N1CCCCC1)c1cc(=O)c2ccc(Br)cc2o1 (centres undefined)	none (no result: ATXN viability, mIDH1 inhibitor, HepG2 viability, TGFb SMAD3 inh, ATXN2 expr inh)
COC(=O)c1cccc(NC(=O)Nc2ccc(Cl)c(Cl)c2)c1	HepG2 viability 11µM, TGFb SMAD3 inh inconclusive, ATXN2 expr inh inconclusive
Cc1ccc(C)c(Sc2ccc(NC(=O)c3cccc(C)c3C)cc2)c1	none (no result: ATXN viability, mIDH1 inhibitor, HepG2 viability, TGFb SMAD3 inh, ATXN2 expr inh)
CCOc1ccc(-n2nc3ccc(NC(=O)CC)cc3n2)cc1	none
COc1cc(F)ccc1-c1csc(C(O)(c2ccccc2)C(F)(F)F)n1 (centres undefined)	ATXN viability inconclusive, HepG2 viability 22µM, TGFb SMAD3 inh inconclusive, ATXN2 expr inh inconclusive (no result: mIDH1 inhibitor)
CCc1ccccc1NC(=O)c1oc(=O)c2ccccc2c1-c1ccccc1	none
CC1(C(=O)NCc2cccs2)Cc2c(-c3ccc(C(N)=O)cc3)ccnc2O1 (centres undefined)	none (no result: mIDH1 inhibitor)
O=C(NCCc1ccccc1)C(c1cccs1)N(C(=O)CCl)c1ccc(Cl)cc1 (centres undefined)	ATXN viability 5µM, HepG2 viability 10µM, TGFb SMAD3 inh 11µM, ATXN2 expr inh 4.5µM
CC(Oc1ccccc1)C(=O)N(CCC1=CCCCC1)c1c(N)n(Cc2ccccc2)c(=O)[nH]c1=O (centres undefined)	TGFb SMAD3 inh 18µM
Cc1ccc(C#N)c(SCc2ccccc2F)n1	none
CC(C)N(C(=O)[C@H]1C[C@H](CC(=O)NCc2ccco2)C(=O)N2CCc3c([nH]c4ccc(Cl)cc34)[C@]12C)C(C)C	ATXN viability inconclusive, TGFb SMAD3 inh 11µM
N#CCCn1cc(C(=O)Nc2ccc([N+](=O)[O-])cc2)c(-c2cc3ccccc3o2)n1	ATXN viability 25.1µM, TGFb SMAD3 inh inconclusive (no result: ATXN2 expr inh)
CCN(CC)CCNc1cccc2sc3ccccc3c(=O)c12	none (no result: ATXN2 expr inh)
CC(C)NC(=O)CCn1ccc2cc(S(=O)(=O)N3CCCC3)ccc21	none
CC1CC2(C)Oc3ccccc3CC2C(C)C1CNCCCN(C)C (centres undefined)	ATXN viability inconclusive, HepG2 viability 13µM, TGFb SMAD3 inh inconclusive, ATXN2 expr inh 14µM
Cc1cc(N2CCN(c3ccccc3Cl)CC2)n2cc(-c3ccccc3)nc2n1	ATXN viability inconclusive, TGFb SMAD3 inh inconclusive, ATXN2 expr inh inconclusive

Assay outcomes from PubChem BioAssay.
